According to PubChem BioAssay (NCI):
The panel holds about 79,000 compounds, 15% with a hit somewhere; the sample as a whole holds those more often. Active and inactive are the calls of the source. Rule as the data show it: active = growth inhibition above about 70%; inactive = the rest.

How the values were obtained:
[1] = NCI Yeast Anticancer Drug Screen. Data for the rad52 strain (AID 147);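 also: 0% = growth of vehicle-treated control cultures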; settings: S. cerevisiae rad52 mutant growth inhibition, active compounds read high
Procedure, shortened: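 Read-out: growth inhibition versus vehicle-treated controls. Cells were a DNA repair-deficient yeast strain treated with compounds.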

[2] = NCI Yeast Anticancer Drug Screen. Data for the wt1 strain (AID 149);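 also: 0% = growth of vehicle-treated wt1 cultures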; settings: S. cerevisiae wt1 strain (SPY 50644) growth inhibition, active compounds read high
Procedure, shortened: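 The wt1 strain was treated with compounds, and growth was compared with vehicle-treated cultures to give inhibition.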

[3] = NCI Yeast Anticancer Drug Screen. Data for the rad50EPP+ strain (AID 151);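 also: 0% = growth of vehicle-treated control cultures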; settings: S. cerevisiae rad50 mutant strain, active compounds read high
Procedure, shortened: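 Growth inhibition read against vehicle controls in rad50EPP+ yeast, a strain altered in DNA damage repair, after compound exposure.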

[4] = NCI Yeast Anticancer Drug Screen. Data for the mgt1 strain (AID 153); settings: S. cerevisiae mgt1 mutant growth inhibition, active compounds read high
Procedure, shortened: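 mgt1 yeast grown with test compound; read-out is growth inhibition versus vehicle-treated cultures.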

[5] = NCI Yeast Anticancer Drug Screen. Data for the rad50 strain (AID 155);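 also: 0% = growth of vehicle-only cultures of the same strain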; settings: S. cerevisiae rad50 strain growth inhibition, active compounds read high
Procedure, shortened: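 Cells are treated with compound, grown, and their growth is then scored against vehicle-only cultures of the same repair-deficient yeast strain.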

[6] = NCI Yeast Anticancer Drug Screen. Data for the mec2-1 strain (AID 157); settings: S. cerevisiae mec2-1 strain, active compounds read high
Procedure, shortened: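 Yeast mec2-1 mutant treated with compound. Readout: growth inhibition vs vehicle controls.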

[7] = NCI Yeast Anticancer Drug Screen. Data for the rad14 strain (AID 159);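 also: 0% = growth of vehicle-treated control cultures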; settings: S. cerevisiae rad14 strain growth inhibition, active compounds read high
Procedure, shortened: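 Readout: yeast growth inhibition, referenced to vehicle-only cultures. Strain bears a defined alteration in DNA damage repair.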

[8] = NCI Yeast Anticancer Drug Screen. Data for the cln2 rad14 strain (AID 165);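 also: 0% = growth equal to vehicle treated cultures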; settings: S. cerevisiae cln2 rad14 strain, active compounds read high
Procedure, shortened: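 cln2 rad14 yeast strain; compound exposure; growth inhibition read vs vehicle controls.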

[9] = NCI Yeast Anticancer Drug Screen. Data for the bub3 strain (AID 167); settings: S. cerevisiae bub3 mutant strain, active compounds read high
Procedure, shortened: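 Part of a panel of yeast mutants defective in DNA damage repair or cell cycle regulation. Each strain is grown with compound, and inhibition is calculated relative to solvent-treated cultures.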

[10] = NCI Yeast Anticancer Drug Screen. Data for the wt2 strain (AID 169);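 also: 0% = growth of vehicle-treated yeast cultures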; settings: S. cerevisiae wt2 strain growth inhibition, active compounds read high
Procedure, shortened: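 Read-out: growth inhibition versus vehicle-treated control cultures after compound exposure of the yeast strain.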

[11] = NCI Yeast Anticancer Drug Screen. Data for the mlh1 strain (AID 171);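 also: 0% = growth of vehicle-treated control cultures of the same strain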; settings: S. cerevisiae mlh1 strain growth inhibition, active compounds read high
Procedure, shortened: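 Read-out: growth inhibition versus vehicle controls. Strain: engineered yeast with a defined DNA repair or cell cycle defect, compound-treated.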

[12] = NCI Yeast Anticancer Drug Screen. Data for the sgs1 strain (AID 173);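 also: 0% = growth of vehicle-only control cultures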; settings: S. cerevisiae sgs1 mutant, active compounds read high
Procedure, shortened: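 Read-out: yeast growth inhibition relative to vehicle controls, following compound exposure of a strain with a defined DNA repair/cell cycle alteration.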

[13] = NCI Yeast Anticancer Drug Screen. Data for the mlh1 rad18 strain (AID 175); settings: S. cerevisiae mlh1 rad18 strain growth inhibition, active compounds read high
Procedure, shortened: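 Yeast w/ defined DNA-repair lesions; compound exposure; growth vs vehicle controls → % inhibition.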

[14] = NCI Yeast Anticancer Drug Screen. Data for the rad18 strain (AID 177); settings: S. cerevisiae rad18 mutant growth inhibition, active compounds read high
Procedure, shortened: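 Readout: growth inhibition vs vehicle controls. Cells: genetically altered yeast strain, DNA repair defect.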

[15] = NCI Yeast Anticancer Drug Screen. Data for the sgs1 mgt1 strain (AID 161);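 also: 0% = growth of cultures given vehicle only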; settings: S. cerevisiae sgs1 mgt1 strain, active compounds read high
Procedure, shortened: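 Read-out: growth inhibition vs vehicle controls. Cells: mutant yeast strain deficient in DNA damage repair.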

[16] = at 5.0 µM (retest, dose inferred, filed as 0.5)
[17] = at 50.0 µM (retest, dose inferred, filed as 5.0)

Measured: growth inhibition

COCCOC(=O)CCn1cc(F)c(=O)[nH]c1=O
active: [3]; at 100.0 µM 85% | [4]; at 100.0 µM 80% | [5]; [17] 70% | [6]; [17] 78% | [6]; at 50.0 µM 83.5% | [6]; at 100.0 µM 83% | [10]; at 100.0 µM 76% | [11]; at 100.0 µM 77% | [12]; at 33.0 µM 76% | [12]; at 100.0 µM 88%
inactive: [1]; at 1.2 µM -1% | [1]; at 3.7 µM -1% | [1]; at 11.0 µM 11% | [1]; at 33.0 µM 31% | [1]; at 100.0 µM 62% | [2]; at 1.2 µM 0% | [2]; at 3.7 µM 3% | [2]; at 11.0 µM 7% | [2]; at 33.0 µM 12% | [2]; at 100.0 µM 23% | [3]; at 1.2 µM -3% | [3]; at 3.7 µM 3% | [3]; at 11.0 µM 27% | [3]; at 33.0 µM 67% | [4]; at 1.2 µM -1% | [4]; at 3.7 µM 7% | [4]; at 11.0 µM 16% | [4]; at 33.0 µM 48% | [5]; at 1.2 µM -5% | [5]; at 3.7 µM -11% | [5]; [16] 24% | [5]; at 11.0 µM 0% | [5]; at 33.0 µM 34% | [5]; at 50.0 µM 64.1% | [5]; at 100.0 µM 61% | [6]; at 1.2 µM -1% | [6]; at 3.7 µM 3% | [6]; [16] 5% | [6]; at 11.0 µM 13% | [6]; at 33.0 µM 48% | [7]; at 1.2 µM -3% | [7]; at 3.7 µM 0% | [7]; at 11.0 µM 7% | [7]; at 33.0 µM 14% | [7]; at 100.0 µM 34% | [8]; [16] 22% | [8]; [17] 40% | [8]; at 50.0 µM 36.8% | [9]; at 1.2 µM 0% | [9]; at 3.7 µM 3% | [9]; [16] -8% | [9]; at 11.0 µM 7% | [9]; at 33.0 µM 5% | [9]; [17] 11% | [9]; at 50.0 µM 17.8% | [9]; at 100.0 µM 17% | [10]; at 1.2 µM -1% | [10]; at 3.7 µM 2% | [10]; at 11.0 µM 14% | [10]; at 33.0 µM 48% | [11]; at 1.2 µM 3% | [11]; at 3.7 µM 9% | [11]; at 11.0 µM 18% | [11]; at 33.0 µM 53% | [12]; at 1.2 µM 1% | [12]; at 3.7 µM 12% | [12]; at 11.0 µM 36% | [13]; [16] 13% | [13]; [17] 51% | [13]; at 50.0 µM 62.9% | [14]; at 1.2 µM 1% | [14]; at 3.7 µM 6% | [14]; at 11.0 µM 15% | [14]; at 33.0 µM 32% | [14]; at 100.0 µM 56%

COC(=O)CCNc1c2ccccc2nc2cccc([N+](=O)[O-])c12
inactive: [3]; at 1.2 µM 18% | [3]; at 3.7 µM 49% | [4]; at 1.2 µM 61% | [9]; at 1.2 µM -13% | [9]; at 3.7 µM 11% | [9]; [16] 10% | [9]; at 11.0 µM 66% | [10]; at 1.2 µM 5% | [10]; at 3.7 µM 27%
active: [1]; at 1.2 µM 97% | [1]; at 3.7 µM 97% | [1]; at 11.0 µM 97% | [1]; at 33.0 µM 98% | [1]; at 100.0 µM 98% | [2]; at 1.2 µM 79% | [2]; at 3.7 µM 87% | [2]; at 11.0 µM 96% | [2]; at 33.0 µM 97% | [2]; at 100.0 µM 97% | [3]; at 11.0 µM 80% | [3]; at 33.0 µM 93% | [3]; at 100.0 µM 97% | [4]; at 3.7 µM 74% | [4]; at 11.0 µM 87% | [4]; at 33.0 µM 97% | [4]; at 100.0 µM 97% | [5]; at 1.2 µM 95% | [5]; at 3.7 µM 95% | [5]; [16] 95% | [5]; at 11.0 µM 96% | [5]; at 33.0 µM 97% | [5]; [17] 98% | [5]; at 50.0 µM 86% | [5]; at 100.0 µM 97% | [6]; at 1.2 µM 97% | [6]; at 3.7 µM 97% | [6]; [16] 90% | [6]; at 11.0 µM 98% | [6]; at 33.0 µM 98% | [6]; [17] 99% | [6]; at 50.0 µM 91.3% | [6]; at 100.0 µM 98% | [7]; at 1.2 µM 99% | [7]; at 3.7 µM 99% | [7]; at 11.0 µM 99% | [7]; at 33.0 µM 99% | [7]; at 100.0 µM 99% | [15]; [16] 94% | [15]; [17] 98% | [15]; at 50.0 µM 81.2% | [8]; [16] 99% | [8]; [17] 99% | [8]; at 50.0 µM 89.4% | [9]; at 33.0 µM 96% | [9]; [17] 99% | [9]; at 50.0 µM 84% | [9]; at 100.0 µM 99% | [10]; at 11.0 µM 85% | [10]; at 33.0 µM 97% | [10]; at 100.0 µM 99% | [11]; at 1.2 µM 84% | [11]; at 3.7 µM 91% | [11]; at 11.0 µM 95% | [11]; at 33.0 µM 96% | [11]; at 100.0 µM 97% | [12]; at 1.2 µM 97% | [12]; at 3.7 µM 96% | [12]; at 11.0 µM 98% | [12]; at 33.0 µM 98% | [12]; at 100.0 µM 98% | [13]; [16] 96% | [13]; [17] 99% | [13]; at 50.0 µM 81.1%
